# In the library only some 1.2% were active in any assay of this set; here they are far more common.
# RGS16-Gao HTS – regulators of human RGS16-Galphao interaction; bead-based flow cytometry RGS16-Galphao binding, fluorescence; actives lie on both sides; binding response (% of control), % at 10 µM; O15492+P09471; 220,000 tested, 0.38% active;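 further: Galphao activated by GDP with aluminum fluoride before binding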
# GSH fluor – compound fluoresces at 488/530 nm on GSH beads; 190,000 tested, 0.25% active; GSH beads flow cytometry, compound fluorescence 488/530 nm; active compounds read high; fluorescence (KMESF) at 10 µM; in the data active means fluorescence above about 89;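 further: glutathione beads carrying GST-tagged Bcl family fusion proteins plus one bare bead set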
# Avidin bead fluor – avidin bead compound fluorescence profile; Avidin beads, compound fluorescence 488/530 nm, flow cytometry; active compounds read high; fluorescence (KMESF) at 10 µM; 220,000 tested, 0.38% active; AID 1775; in the data active means fluorescence above about 47
# RGS8-Gao reg – human RGS8-Galphao interaction regulation. response (percent of control binding), % at 10 µM. 220,000 tested, 0.34% active. multiplexed bead flow cytometry, RGS8-Galphao binding; actives lie on both sides; in the data active means response below about 60% or above about 140%; inactive means in between;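 further: Galphao activated as the GDP aluminium fluoride complex binding bead-coupled RGS8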
# Target sequence (P09471 whole entry, looked up): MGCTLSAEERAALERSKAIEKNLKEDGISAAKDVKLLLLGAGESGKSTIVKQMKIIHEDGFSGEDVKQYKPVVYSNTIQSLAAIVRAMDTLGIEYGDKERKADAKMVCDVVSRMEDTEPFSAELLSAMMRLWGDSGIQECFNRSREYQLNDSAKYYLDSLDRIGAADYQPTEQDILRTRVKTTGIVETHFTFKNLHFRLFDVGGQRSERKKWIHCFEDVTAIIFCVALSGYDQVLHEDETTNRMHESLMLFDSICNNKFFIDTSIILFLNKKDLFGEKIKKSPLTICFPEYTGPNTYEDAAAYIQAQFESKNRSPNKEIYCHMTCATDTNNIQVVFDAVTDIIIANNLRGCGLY
# RGS4-Gao reg – modulates binding of RGS4 to human Galphao; P09471; 220,000 tested, 0.33% active; Multiplexed bead flow cytometry; actives lie on both sides; binding response (% of control), % at 10 µM; in the data active means binding response below about 49% or above about 150%; inactive means in between;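 further: fluorescent Galphao activated with aluminum fluoride binding bead-coupled RGS4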
# RGS7-Gao reg – regulators of human RGS7-Galphao interaction; Multiplexed bead flow cytometry, RGS7-Galphao binding; actives lie on both sides; P09471; 220,000 tested, 0.35% active; binding response (% of control), % at 10 µM; in the data active means binding response below about 49% or above about 150%; inconclusive means no clear call, values can overlap the other calls; inactive means in between;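 further: fluorescent Galphao held in activated GDP-AlF4 state binding bead-coupled RGS7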
# RGS4-Gao HTS – RGS4-Galphao interaction regulator (human). shares compounds with RGS16-Gao HTS. multiplexed bead flow cytometry, RGS–Galpha-o binding. RGS4–Galpha-o binding response, % at 10 µM. 1,600 tested, 99% active. AID 1504;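 further: fluorescently labeled Galpha-o bound to GDP with aluminium fluoride binding biotinylated RGS beads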
# Target sequence (P09471 whole entry, looked up): as above
# Target sequence (P49798 whole entry, looked up): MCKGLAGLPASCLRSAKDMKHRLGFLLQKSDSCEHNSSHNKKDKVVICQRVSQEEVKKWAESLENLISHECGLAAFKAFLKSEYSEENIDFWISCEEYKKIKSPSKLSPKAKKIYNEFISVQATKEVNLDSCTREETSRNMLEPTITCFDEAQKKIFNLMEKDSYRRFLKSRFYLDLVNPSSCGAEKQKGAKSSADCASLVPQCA
# Biotin-avidin – interferes with biotinylated probe binding to avidin beads; shares compounds with RGS16-Gao HTS; streptavidin beads, fluorescein-biotin binding, flow cytometry; inhibition, % at 10 µM; 1,700 tested, under 10 active;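 active means inhibition above 50%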;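 further: median green fluorescence of gated singlet beads compared with DMSO control wells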
# RGS8-Gao single – confirmation of regulators of human RGS8-Galphao interaction; bead-based flow cytometry RGS8-Galphao binding, fluorescence; actives lie on both sides; 1,700 tested, 3% active; binding response (% of control), % at 10 µM; shares compounds with RGS16-Gao HTS; in the data active means binding response below about 72% or above about 130%; inactive means in between;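 further: Galphao activated as GDP AlF4 complex before binding bead RGS8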
# RGS7-Gao single – RGS7-Galphao interaction regulation, single point confirmation. AID 1837. 1,700 tested, 7.8% active. bead-based flow cytometry RGS7-Galphao binding; actives lie on both sides. shares compounds with RGS16-Gao HTS. response (percent of control binding), % at 10 µM; in the data active means response below about 75% or above about 130%; inactive means in between;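 further: fluorescent Galphao activated with GDP and aluminum fluoride binding bead-coupled RGS7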
# RGS16-Gao single – confirmation of regulators of human RGS16-Galphao interaction; shares compounds with RGS16-Gao HTS; bead-based flow cytometry, RGS16-Galphao binding; actives lie on both sides; response (% of control binding), % at 10 µM; 1,700 tested, 4% active; in the data active means response below about 74% or above about 130%; inactive means in between;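 further: Galphao activated as the GDP aluminium fluoride complex binding bead-coupled RGS16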
# RGS4-Gao single – RGS4-Galphao interaction regulation, single point confirmation. shares compounds with RGS16-Gao HTS. RGS4-Galphao binding, multiplexed bead flow cytometry; actives lie on both sides. binding response (% of control), % at 10 µM. 1,700 tested, 4% active. AID 1840; in the data active means binding response below about 74% or above about 130%; inactive means in between
# RGS19-Gao conf – RGS19-Galphao interaction regulation, single point confirmation | shares compounds with RGS16-Gao HTS | bead-based flow cytometry RGS19-Galphao binding; actives lie on both sides | response (percent of control binding), % at 10 µM | 1,700 tested, 5% active | AID 1841; in the data active means response below about 50% or above about 160%; inactive means in between
# Numbers stand for hits; i = inactive; ? = inconclusive; nt = no result given; + = active, no number; [ ] = dose if it differs, or a comment. Unless noted, how the calls were made is not given here.
SMILES,RGS16-Gao HTS,GSH fluor,Avidin bead fluor,RGS8-Gao reg,RGS4-Gao reg,RGS7-Gao reg,Biotin-avidin,RGS8-Gao single,RGS7-Gao single,RGS16-Gao single,RGS4-Gao single,RGS19-Gao conf,others
Cc1ccc(CNC(=O)CSc2nc3ccsc3c(=O)n2NC(=O)c2ccccc2)cc1,i,i,i,i,i,i,nt,nt,nt,nt,nt,nt,
CC1=C(C)CC2(SC1)C(=O)N(c1ccccc1)N=C2N (stereo unspecified),i,i,i,i,i,i,nt,nt,nt,nt,nt,nt,
N#CCCN(Cc1ccccc1)C(=O)Nc1ccc(F)cc1,i,nt,i,i,i,?,nt,nt,nt,nt,nt,nt,
Cc1ccc(N(CC(=O)N2CCN(C3CCCCC3)CC2)S(=O)(=O)c2cccnc2)cc1,259.8[activator],i,i,i,i,i,nt,nt,nt,nt,nt,nt,RGS4-Gao HTS=109.0
CCOC(=O)c1cc(OCC(=O)NC(C)C(C)C)cc(C(=O)OCC)c1 (stereo unspecified),-18.5,i,i,6.1,-30.5,-9.7,i,i,i,i,i,i,
COc1ccc(C(NC(C)=O)c2ccc3cccnc3c2O)c(OC)c1 (stereo unspecified),i,i,i,47.0,i,i,i,i,i,i,i,i,RGS4-Gao HTS=55.1
Cn1cc(Br)c(C(=O)Nc2ncc(Br)s2)n1,8.7,i,i,14,15,12,i,i,i,i,i,i,
O=S(=O)(c1ccccc1)c1ncc(C(F)(F)F)cc1Cl,10,i,nt,14,15,12,i,i,i,i,i,i,
Cc1cc(OC(=O)c2ccc(S(=O)(=O)N3CCCC3)cc2)c([N+](=O)[O-])c(=O)[nH]1,i,i,i,142.4[activator],i,i,i,i,i,i,i,i,RGS4-Gao HTS=112.3
O=C(O)c1ccccc1S(=O)(=O)NCC(O)COC1CCCCC1 (stereo unspecified),i,i,i,i,i,i,nt,nt,nt,nt,nt,nt,
Cc1cccc(N(CC(=O)NCc2ccc(F)cc2)C(=O)c2csnn2)c1C,i,i,i,i,i,i,nt,nt,nt,nt,nt,nt,
CCN1CCN(C(=O)Cn2nc(-c3ccc(Cl)cc3)ccc2=O)CC1,i,i,i,i,i,171[activator],i,i,i,i,i,i,RGS4-Gao HTS=105
O=C(CCn1nc(-c2ccc(Cl)cc2)c2ccccc2c1=O)Nc1cccnc1,i,i,i,i,i,i,nt,nt,nt,nt,nt,nt,
C#CCSc1nnc(-c2ccccc2)c(=O)[nH]1,10,i,i,13,21,17,i,i,i,i,i,i,
Cc1cc2c3c(ccc(C)c3n1)N=CN2c1ccccc1,nt,i,nt,nt,nt,nt,i,i,i,i,i,i,
CCn1cc(C(=O)NCc2cccnc2)c(=O)c2cc(F)c(N3CCN(C(=O)c4ccco4)CC3)cc21,i,i,i,i,i,i,nt,nt,nt,nt,nt,nt,
CCc1ccc(CN(C)CC(=O)Nc2sccc2C#N)cc1,i,i,i,i,i,i,nt,nt,nt,nt,nt,nt,
O=C(c1cccc(Cl)c1)N1CCn2c1nc1ccccc12,i,i,i,i,i,i,nt,nt,nt,nt,nt,nt,
O=C(O)c1ccccc1Sc1ccccc1S(=O)(=O)NC1CCCCC1,-4.7,nt,i,7.1,-10.8,?,i,i,i,i,i,i,
Nc1nc(-c2ccccc2)[nH]c(=O)c1N,i,i,i,i,i,i,i,i,i,i,i,i,
O=C(NCc1ccco1)c1ccc(COc2ccc(Cl)cc2)cc1,11.7,i,i,i,i,i,i,i,i,i,i,i,RGS4-Gao HTS=89.0
N#Cc1c(NC(=O)CSc2nc3ccccc3s2)sc2c1CCCC2,i,i,i,i,i,i,nt,nt,nt,nt,nt,nt,
Nn1c(SCC(=O)NC2CCCCC2)nnc1C1CC1,i,i,i,i,i,i,nt,nt,nt,nt,nt,nt,
O=C(NCc1ccccc1)c1ccc(CN(c2ccccn2)S(=O)(=O)c2ccccc2)cc1,i,i,i,i,i,i,nt,nt,nt,nt,nt,nt,
COC(=O)c1sc(-c2ccc(Cl)cc2)cc1N,i,nt,i,i,i,?,nt,nt,nt,nt,nt,nt,
SMILES,RGS16-Gao HTS,GSH fluor,Avidin bead fluor,RGS8-Gao reg,RGS4-Gao reg,RGS7-Gao reg,Biotin-avidin,RGS8-Gao single,RGS7-Gao single,RGS16-Gao single,RGS4-Gao single,RGS19-Gao conf,others
Cc1onc(-c2ccccc2Cl)c1C(=O)Nc1ncn[nH]1,-1.7,i,i,i,i,i,i,i,i,i,i,i,RGS4-Gao HTS=85.8
O=C(CSc1nc2ccccc2[nH]1)Nc1ccc(F)c(F)c1,nt,i,nt,nt,nt,nt,i,i,i,i,i,i,
NS(=O)(=O)c1cc(C(=O)OCC(=O)c2ccc3c(c2)OCCO3)ccc1Cl,i,i,51,i,i,179.2[activator],i,i,i,i,i,i,RGS4-Gao HTS=106.1
CCCn1nnc(NC(=O)c2cccc(OCC)c2)n1,i,i,i,i,i,i,nt,nt,nt,nt,nt,nt,
O=C(Cn1c(C(F)(F)F)nc2ccccc21)Nc1ccccc1N1CCOCC1,i,i,i,54,48,45,i,i,i,i,i,i,
COc1ccc(CNC(=O)C2CSC(c3ccc(OC)cc3)N2C(C)=O)cc1 (stereo unspecified),i,i,123,i,i,217[activator],i,i,i,i,i,i,RGS4-Gao HTS=106
Cc1sc2nc(CN3CCOCC3)nc(N3CCOCC3)c2c1C,i,i,i,143[activator],i,i,i,i,i,i,i,i,RGS4-Gao HTS=116
CN1CCN(Cc2oc(CO)cc(=O)c2O)CC1,i,i,i,i,i,i,nt,nt,nt,nt,nt,nt,
CCOC(=O)c1c(C)[nH]c(C)c1C(=O)COc1ncnc2cc([N+](=O)[O-])ccc12,i,i,i,i,i,i,nt,nt,nt,nt,nt,nt,
Cc1ccc(C(=O)NC2CCc3ccccc3C2=O)cc1 (stereo unspecified),i,i,i,i,i,i,nt,nt,nt,nt,nt,nt,
Cc1ccc(S(=O)(=O)NCCc2nnc3ccc(SCC(=O)Nc4nc5ccccc5s4)nn23)cc1,177[activator],i,i,i,i,i,i,i,i,i,i,i,RGS4-Gao HTS=105
C=CCn1c(=O)c2c(nc3n2CCS3)n(C)c1=O,i,i,i,i,i,i,nt,nt,nt,nt,nt,nt,
O=C(COc1ccccc1)NC1CCCc2ccccc21 (stereo unspecified),i,i,i,i,i,i,nt,nt,nt,nt,nt,nt,
S=C(NCC1CCCO1)N1CCN(Cc2ccccc2)CC1 (stereo unspecified),i,i,i,i,i,i,nt,nt,nt,nt,nt,nt,
Cc1ccc(S(=O)(=O)N(CC(=O)N2CCCCCC2)c2ccccc2)cc1,i,i,i,i,i,i,nt,nt,nt,nt,nt,nt,

# High-throughput results (PubChem BioAssay)
